Common to all, as to test: PBM binding z-score (relative to random genomic background probes); higher = stronger binding; sequences stand for … in GC…GCGATTGACAGCGTAGAATGAAGG
The test system of experiment [1] is FXR:RXRa (NR concentration 270 nM, RXRa partner concentration 90 nM). An outline of the steps: (§1)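 Ligand-free nuclear receptor dimers were bound for 1 h to custom Agilent 4×180K protein-binding microarrays. Detection used antibodies against each partner (one per run). Binding z-scores rest on regression-normalized fluorescence, with random background probes as the reference.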

In experiment [2] the test system is LXRa:RXRa (NR concentration 270 nM, RXRa partner concentration 90 nM). Summed up: as §1
Experiment [3] has as its system LXRa homodimer (NR concentration 270 nM). Summed up: as §1
In experiment [4] the test system is LXRb:RXRa (NR concentration 270 nM, RXRa partner concentration 90 nM). Summed up:
as §1

Experiment [5] deals with LXRb homodimer (NR concentration 270 nM). Summed up:
as §1

Experiment [6] concerns PPARa:RXRa (NR concentration 270 nM, RXRa partner concentration 90 nM). An outline of the steps:
as §1

For experiment [7], the system named is PPARg:RXRa (NR concentration 180 nM, RXRa partner concentration 90 nM). An outline of the steps: as §1
Experiment [8] concerns PPARg:RXRa 270nM:90nM, anti-RXR (NR concentration 270 nM, RXRa partner concentration 90 nM). An outline of the steps:
as §1

For experiment [9], the system named is PPARg:RXRa 30nM:10nM, anti-RXR (NR concentration 30 nM, RXRa partner concentration 10 nM). An outline of the steps:
as §1

Experiment [10] concerns PPARg:RXRa 90nM:30nM, anti-RXR (NR concentration 90 nM, RXRa partner concentration 30 nM). Summed up: as §1
For experiment [11], the system named is PPARg:RXRa DBDmut IVT, anti-RXR (DBD mutation: RXRa K156A/R161A, NR concentration 270 nM, RXRa partner concentration 90 nM). An outline of the steps:
as §1

Experiment [12] deals with PPARg:RXRa IVT, anti-PPARg (NR concentration 270 nM, RXRa partner concentration 90 nM). Summed up:
as §1

Experiment [13] relates to PPARg DBDmut:RXRa IVT, anti-PPARg (DBD mutation: PPARg1 K132A/R137A, NR concentration 270 nM, RXRa partner concentration 90 nM). An outline of the steps: as §1
Experiment [14] has as its system PPARg DBDmut IVT, anti-PPARg (DBD mutation: PPARg1 K132A/R137A, NR concentration 270 nM). Summed up:
as §1

Experiment [15] concerns PPARg homodimer (NR concentration 180 nM). An outline of the steps:
as §1

The test system of experiment [16] is PXR:RXRa (NR concentration 270 nM, RXRa partner concentration 90 nM). Summed up:
as §1

Experiment [17] concerns PXR homodimer (NR concentration 270 nM). An outline of the steps:
as §1

Experiment [18] deals with RARa:RXR (NR concentration 270 nM, RXRa partner concentration 90 nM). Summed up: as §1
Experiment [19] has as its system RARa homodimer (NR concentration 270 nM). Summed up: as §1
Experiment [20] concerns RARb:RXRa (NR concentration 270 nM, RXRa partner concentration 90 nM). An outline of the steps: as §1

Regarding CGAACTAGGTCAGAACAGGACTGTGAAGGATGAT, the PBM binding z-score was 0.728 in [1]; 0.692 in experiment [2]; -0.197 in experiment [3]; 0.252 in experiment [4]; -0.415 in [5]; 2.98 in experiment [6]. Further, the PBM binding z-score in [7] was found to be 5.13; in experiment [8] it was 4.21; in experiment [9], 1.77; in experiment [10], 3.09; in experiment [11], 7.08; in [12] it was 7.13. In addition, the PBM binding z-score in experiment [13] was 0.747; in [14] it was 0.194; in experiment [15], 0.61; in [16], 0.118; in [17] it was -0.184; in experiment [18], 0.787. For the same sequence, the figures for the PBM binding z-score in experiment [19] and in experiment [20] were 0.123 and 2.71, respectively.
In the case of CCTTACGGGTCAAGAGGTTATAGCACGACGAGCG, the PBM binding z-score in experiment [1] is 6.14; in experiment [2], 4.17; in experiment [3], 0.128; in experiment [4] it was 3.63; in [5], -0.435; in [6], 5.58. The PBM binding z-score in experiment [7] was 5.44; in experiment [8], 5.64; in experiment [9], 2.4; in experiment [10], 4.29; in experiment [11], 2.73; in experiment [12], 3.77. Further, the PBM binding z-score came out at 0.866 in experiment [13]; 0.102 in [14]; 2.77 in experiment [15]; 3.63 in experiment [16]; 0.116 in experiment [17]; 5.26 in experiment [18]. In addition, the PBM binding z-score stood at 0.579 in experiment [19] and 4.3 in [20].
Turning to CAAACTCGGTCAAGAGGTCAAAGTCCGCTTCCCG, the PBM binding z-score worked out at 6.2 in experiment [1]; 5.96 in [2]; 6.55 in experiment [3]; 5.13 in [4]; 1.61 in [5]; 5.82 in [6]. The PBM binding z-score in [7] amounted to 5.83; in experiment [8], 5.99; in experiment [9], 3.41; in [10], 5.47; in experiment [11] it was 4.29; in [12] it was 5.27. Also, the PBM binding z-score in experiment [13] came out at 1.06; in experiment [14] it was 1.86; in experiment [15], 4.18; in experiment [16] it was 5.89; in experiment [17] it was 2.01; in experiment [18], 6.63. In addition, the PBM binding z-score in [19] amounted to 1.95; in [20], 5.01.
Turning to CGAACTAGGTCATTGACAGGACCGTGAATAGTAA, the PBM binding z-score in experiment [1] is 4.32; in experiment [2], 2.36; in experiment [3] it was 0.141; in experiment [4] it was 1.66; in [5], -0.048; in experiment [6] it was 4.62. Further, the PBM binding z-score in experiment [7] was found to be 7.17; in experiment [8], 6.36; in [9], 3.72; in [10], 5.79; in experiment [11], 8.09; in experiment [12] it was 8.42. The PBM binding z-score in experiment [13] was 3.24; in experiment [14], 1.41; in experiment [15], 2.02; in experiment [16], 0.914; in experiment [17], -0.0715; in [18], 1.5. Moreover, the PBM binding z-score in experiment [19] is 0.647; in experiment [20], 3.51.
On to CGTCAAAGTTCAACTAAGGTATCGTAAAGCACGC, for which the PBM binding z-score in experiment [1] amounted to 7.21; in [2] it was 6.22; in [3] it was 4.37; in experiment [4], 4.24; in experiment [5] it was 2.23; in [6], 5.15. In addition, the PBM binding z-score in experiment [7] was found to be 4.83; in [8], 5.57; in [9], 2.02; in experiment [10], 4.5; in experiment [11], 0.0447; in [12], 1.92. In addition, the PBM binding z-score in experiment [13] is 1.2; in [14], 0.78; in experiment [15], 3.06; in experiment [16], 5.09; in experiment [17], 3.7; in experiment [18] it was 4.2. In addition, the results for the PBM binding z-score in experiment [19] and in experiment [20] were 2.1 and 5.24, respectively.
For TGTCAAAGATCAAAGGTAACGTAAGTATCCACAC, the PBM binding z-score in experiment [1] was 1.19; in [2], 1.08; in experiment [3], -0.325; in experiment [4], 1.32; in experiment [5], -0.103; in experiment [6], 2.73. In addition, the PBM binding z-score in [7] is 4.17; in experiment [8], 4.22; in [9], 2.19; in experiment [10] it was 3.68; in experiment [11] it was -0.516; in experiment [12] it was 2.24. The PBM binding z-score was 1.24 in [13]; 1.01 in [14]; 0.484 in [15]; 1.26 in experiment [16]; -0.19 in [17]; 2.22 in experiment [18]. Besides, the values for the PBM binding z-score in [19] and in experiment [20] were 0.426 and 1.02, respectively.

For the origin of these results see the supplement of paper PMC6555819.
